In PubChem BioAssay (Tox21):
Values without a mark were called inactive. Inconclusive results are not listed. Where a call stands in place of a potency, no number is given. Active and inactive are the calls of the source. Unless noted, calls come from the whole dose curve; as a rule, active = well fitted curve in the direction sought with a large enough effect in the repeat runs; inconclusive = weak or mixed curves; inactive = no such curve, though single readings can be large; an effect the other way counts as inactive or inconclusive.

Columns and labels:
[1] = qHTS assay to identify small molecule antagonists of the estrogen receptor alpha (ER-alpha) signaling pathway using the BG1 cell line in the presence of 0.1 nM 17-beta-estradiol - cell viability counter screen (AID 1259241); note: nearly all actives have a fitted effect of over 40% in size
In short: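 VM7Luc4E2, 4,000 cells/well, phenol red-free medium + 10% charcoal-stripped FBS; 24 hr plating; cpd + 0.1 nM E2 final, 22 hr 37C/5% CO2; CellTiter-Fluor 30 min, fluorescence.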

[2] = qHTS assay to identify small molecule antagonists of the androgen receptor (AR) signaling pathway using the MDA cell line in the presence of 0.5 nM R1881 - cell viability counter screen (AID 1259242); note: nearly all actives have a fitted effect of over 45% in size
In short: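 Counter screen for cytotoxicity run in the same wells as the AR antagonist reporter screen: MDA-kb2 cells were treated 16 hr with test compounds and 0.5 nM R1881, then live-cell protease activity was measured by fluorescence.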

[3] = biological target: Estrogen receptor (Homo sapiens) (UniProt P03372); test: qHTS assay to identify small molecule antagonists of the estrogen receptor alpha (ER-alpha) signaling pathway using the BG1 cell line in the presence of 0.1 nM 17-beta-estradiol (AID 1259244); note: nearly all actives have a fitted effect of over 50% in size
Chain of Estrogen receptor (Homo sapiens) (P03372 whole entry, looked up): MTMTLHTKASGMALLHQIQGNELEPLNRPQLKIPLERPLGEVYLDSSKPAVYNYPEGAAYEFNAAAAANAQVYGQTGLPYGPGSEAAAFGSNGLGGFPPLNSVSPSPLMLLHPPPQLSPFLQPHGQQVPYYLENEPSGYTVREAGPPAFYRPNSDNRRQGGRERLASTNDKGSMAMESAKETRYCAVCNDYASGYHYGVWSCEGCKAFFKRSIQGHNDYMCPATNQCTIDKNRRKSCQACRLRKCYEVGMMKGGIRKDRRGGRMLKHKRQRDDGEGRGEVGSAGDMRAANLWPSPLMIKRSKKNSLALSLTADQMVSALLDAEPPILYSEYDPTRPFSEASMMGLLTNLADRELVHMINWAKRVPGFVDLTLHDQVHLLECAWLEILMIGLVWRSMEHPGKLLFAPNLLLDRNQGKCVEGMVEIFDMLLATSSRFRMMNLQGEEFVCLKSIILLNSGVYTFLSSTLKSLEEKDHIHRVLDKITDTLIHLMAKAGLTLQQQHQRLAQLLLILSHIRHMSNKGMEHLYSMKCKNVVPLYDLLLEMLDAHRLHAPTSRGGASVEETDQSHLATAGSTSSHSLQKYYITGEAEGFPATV
In short: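 Cells: VM7Luc4E2, endogenous ER-alpha, 4x ERE-luc stable. Pre-culture 5 d, phenol red-free, charcoal-stripped FBS. Plated 24 h, compound + E2 0.1 nM final, 22 h 37C/5% CO2. Readout ONE-Glo luminescence.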

[4] = qHTS assay to identify small molecule phospholipidosis (PLD) inducers (AID 1259344; active = well fitted curve in the direction sought with a large enough effect; an effect the other way counts as inactive or inconclusive)
In short: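 HepG2 cells on collagen I, attached 4 h at 37 C, were co-treated with compound and LipidTOX Red dye for 24 h at 37 C, then fixed with paraformaldehyde plus Hoechst 33342 and imaged by high-content microscopy for phospholipid accumulation.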

[5] = qHTS assay to identify small molecule HDAC inhibitors (AID 1259364); note: nearly all actives have a fitted effect of over 45% in size; note: potency is the fitted concentration of half-maximal effect
In short: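 Luminescence from a cell-permeant luminogenic class I/II HDAC substrate reports endogenous deacetylase activity in intact HCT-116 cells treated with compounds for 2 h.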

[6] = qHTS assay to identify small molecule HDAC inhibitors - cell viability counter screen (AID 1259365); note: series mostly up to about 92 µM; nearly all actives have a fitted effect of over 50% in size
In short: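 Luminescence from CellTiter-Glo, developed 30min at room temperature, reports viability of wild-type HCT-116 cells treated 2hr with compounds at 37 C and 5% CO2 after overnight plating.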

[7] = qHTS assay to identify small molecule agonists of the sonic hedgehog signaling (Shh) pathway - cell viability counter screen (AID 1259366); note: nearly all actives have a fitted effect of over 50% in size; note: potency is the fitted concentration of half-maximal effect
In short: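 Cytotoxicity counter screen run in the same wells as the Shh reporter assay. NIH/3T3 cells carrying a Gli1 response element–driven luciferase were treated with DMSO-dissolved compounds for 24hr, and live-cell protease activity was measured with CellTiter-Fluor.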

[8] = qHTS assay to identify small molecule antagonists of the sonic hedgehog signaling (Shh) pathway - cell viability counter screen (AID 1259367); note: nearly all actives have a fitted effect of over 55% in size; note: potency is the fitted concentration of half-maximal effect
In short: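 NIH/3T3-derived Gli1-Luc reporter cells (2,000 per well) rested 4 hr at 37 C, then received DMSO compounds plus conditioned medium. After 23 hr of treatment, CellTiter-Fluor was added for 1 hr at 37C and fluorescence read.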

[9] = qHTS assay to identify small molecule agonists of the sonic hedgehog signaling (Shh) pathway (AID 1259368; calls by dose curve;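 note: NIH/3T3-derived 3T3Gli1-Luc cells carrying a stable Gli1-driven firefly luciferase reporter; series mostly up to about 92 µM; nearly all actives have a fitted effect of over 15% in size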)
In short: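 3T3Gli1-Luc (NIH/3T3 clone, stable Gli1-Luc); 4 hr pre-incubation, then cpd in DMSO 24 hr, 37 C/5% CO2; luciferase reagent 30 min RT; luminescence.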

SMILES | Potency [1] | Potency [2] | Potency [3] | outcome [4] | Potency [5] | Potency [6] | Potency [7] | Potency [8] | Potency [9]
COc1nn(CSP(=S)(OC)OC)c(=O)s1 | inactive | inactive | inactive | inactive | inactive | inactive | inactive | inactive | inactive
COCCOCCO | inactive | inactive | inactive | inactive | inactive | inactive |  | 61.1 µM (active) | inactive
O=[N+]([O-])c1cc(C(F)(F)F)cc([N+](=O)[O-])c1Cl | inactive | inactive | inactive |  | inactive | inactive | 30.8 µM (active) | 24.4 µM (active) | inactive
CNC(C)Cc1ccccc1OC (stereo not given) | inactive | inactive | inactive | inactive | inactive | inactive | inactive |  | inactive
O=C(CBr)Nc1ccc(Cl)cc1C(=O)c1ccccc1F | inactive | inactive | inactive |  | inactive | inactive | inactive | inactive | 
CCOP(=S)(OCC)SCSCC | inactive | inactive | inactive |  | inactive | inactive | inactive | inactive | inactive
Clc1ccc(C(OCCN2CCCCC2)c2ccccc2)cc1 (stereo not given) | inactive | inactive | inactive | inactive | inactive | inactive | inactive |  | inactive
CCCCCCCCCC(=O)O[C@H]1CC[C@H]2[C@@H]3CCC4=CC(=O)CC[C@@H]4[C@H]3CC[C@]12C | inactive | inactive | inactive | inactive | inactive | inactive | inactive | inactive | inactive
NC(=O)CI | inactive | inactive | inactive |  | 54.9 µM (active) | inactive | inactive | inactive | 
N#CCc1ccccc1 | inactive | inactive | inactive |  | inactive | inactive | inactive | inactive | inactive
Cn1sc(Cl)cc1=O | inactive | inactive | inactive | inactive | inactive | inactive | inactive | inactive | inactive
COC(=O)c1cncn1C(C)c1ccccc1 (stereo not given) | inactive | inactive | inactive | inactive | inactive | inactive | inactive | inactive | inactive
BrCCCCBr | inactive | inactive | inactive |  | inactive | inactive | inactive | inactive | 
